From PubChem BioAssay (Tox21) come the findings set out here.

The nature of assay [1]: qHTS assay to identify small molecule antagonists of the retinoid acid receptor (RAR) signaling pathway - cell viability counter screen (AID 1159551). Also: nearly all actives have a fitted effect of over 35% in size. The method in brief: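 C3RL4 cells were seeded overnight at 37 C, then treated with compounds plus 1 uM (final) retinol for 6 h at 37 C. Viability was read as ATP by CellTiter-Glo luminescence after 30 min at room temperature.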

Assay [2] is described as follows: qHTS assay to identify small molecule agonists of the retinoic acid receptor (RAR) signaling pathway (AID 1159553). The method, boiled down: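 C3RL4 cells carrying a RARE luciferase reporter were plated overnight at 37 C, then exposed to compounds in DMSO for 6 hr at 37 C and 5% CO2. Luminescence was read 30 min after luciferase reagent addition at room temperature.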
Background: In qHTS, concentration-response curves come from the screen itself.

A short description of assay [3]: qHTS assay to identify small molecule antagonists of the estrogen related receptor (ERR) signaling pathway from Tox21 library - cell viability counter screen (AID 1224834). Also: nearly all actives have a fitted effect of over 30% in size. Also: potency is read from the fitted curve at half-maximal effect. The method, boiled down:
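ERR reporter cells were plated 6 h before compound addition, then exposed to test compounds in DMSO for 17.5 h at 37 C. Viability was read as CellTiter-Fluor fluorescence after a 30-minute incubation at 37 C.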

For assay [4], the target named is Luciferin 4-monooxygenase (Photinus pyralis) (UniProt P08659). In words: qHTS assay to identify small molecule inhibitors of firefly luciferase (AID 1224835). Also: nearly all actives have a fitted effect of over 25% in size. Also: potency is read from the fitted curve at half-maximal effect. The method, boiled down: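 Biochemical qHTS: compounds run as interplate titrations against purified firefly enzyme, with D-luciferin and ATP each at its KM concentration. Light output recorded by CCD imaging.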

Assay [5] is described as follows: qHTS assay to identify small molecule agonists of the constitutive androstane receptor (CAR) signaling pathway - cell viability counter screen (AID 1224836). Also: series mostly up to about 92 µM; nearly all actives have a fitted effect of over 45% in size. The method in brief:
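Double-stable HepG2 hepatoma cells (hCAR plus CYP2B6-2.2kb) are treated for 23 h at 37 C with test compounds in 15-point concentration series. PK11195 at 0.75 uM final is co-added. Cell viability is quantified by CellTiter-Fluor.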

A short description of assay [6]: qHTS assay to identify small molecule antagonists of the constitutive androstane receptor (CAR) signaling pathway - cell viability counter screen (AID 1224837). Also: nearly all actives have a fitted effect of over 45% in size. Also: potency is read from the fitted curve at half-maximal effect. The method, boiled down: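 HepG2 cells stably expressing hCAR and a CYP2B6-2.2kb reporter were plated and pre-incubated 4 hr at 37 C/5% CO2, then given compounds at 15 concentrations plus 50 nM CITCO (final). After 23 hr, viability was read by CellTiter-Fluor fluorescence.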

Assay [7] can be described thus: qHTS assay to identify small molecule antagonists of the estrogen related receptor signaling pathway with the pleiotropic PPARgamma coactivator (PGC) from Tox21 10K library - cell viability counter screen (AID 1224840; active = well fitted cell-killing curve with a large enough effect in the repeat runs, not every such curve was filed as active; also: nearly all actives have a fitted effect of over 40% in size). The method, boiled down: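 PGC/ERR cells were seeded at 2,000 cells/well and left 6 hours at 37 C/5% CO2 before pin-tool addition of compounds in DMSO. After 17.5 hours at 37 C, CellTiter-Fluor was added and fluorescence read 30 minutes later.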

Assay [8] is described as follows: qHTS assay to identify small molecule antagonists of the retinoic acid receptor (RAR) signaling pathway (AID 1159552; also: nearly all actives have a fitted effect of over 50% in size; also: potency is read from the fitted curve at half-maximal effect). The method in brief:
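Antagonism of retinol-induced RARE reporter activity was measured in C3RL4 cells. Exposure to compounds and 1 uM final retinol lasted 6 hr at 37 C, with luminescence as endpoint.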

In assay [9] the target is Thyrotropin receptor (Homo sapiens) (UniProt P16473). In words: qHTS assay to identify small molecule agonists of the thyroid stimulating hormone receptor (TSHR) signaling pathway (AID 1224843; calls by dose curve; also: nearly all actives have a fitted effect of over 45% in size). The method, boiled down: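 Steps: seed 800 TSHR-HEK293 cells per well; add test compound and hold 30 min at ambient temperature; dispense cAMP-d2 then anti-cAMP cryptate; incubate 1 h at ambient; measure fluorescence intensity.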

Assay [10] can be described thus: qHTS assay to identify small molecule agonists of the estrogen related receptor signaling pathway with the pleiotropic PPARgamma coactivator (PGC) from Tox21 10K library (AID 1224842). Also: nearly all actives have a fitted effect of over 15% in size. The method, boiled down: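 PGC/ERR reporter cell line, 2,000 cells per well, incubated 6 h at 37 C before 23 nL compound in DMSO was added. After 18 h at 37 C, One-Glo luminescence read following 30 min at room temperature.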

Assay [11] deals with Nuclear receptor subfamily 1 group I member 3 (Homo sapiens) (UniProt Q14994). In words: qHTS assay to identify small molecule antagonists of the constitutive androstane receptor (CAR) signaling pathway (AID 1224838). Also: nearly all actives have a fitted effect of over 40% in size. The method, boiled down:
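HepG2 cells stably co-transfected with hCAR and a CYP2B6-2.2kb luciferase reporter were seeded 4 h before compound addition at 15 concentrations. Cells were stimulated with 50 nM CITCO (final) for 24 h at 37 C; luciferase luminescence was then read.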

Assay [12] shares this target. In words: qHTS assay to identify small molecule agonists of the constitutive androstane receptor (CAR) signaling pathway (AID 1224839). Also: nearly all actives have a fitted effect of over 15% in size. Also: potency is read from the fitted curve at half-maximal effect. The method in brief: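 Readout: firefly luciferase luminescence via ONE-Glo. System: HepG2 double-stable for hCAR and CYP2B6-2.2kb. Conditions: 15-point compound titration, PK11195 at 0.75 uM final, 24 h incubation.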
The nature of assay [13]: qHTS assay to identify small molecule antagonists of the estrogen related receptor signaling pathway with the pleiotropic PPARgamma coactivator (PGC) from Tox21 10K library (AID 1224841; call rule not given here; also: series mostly up to about 92 µM; actives are mostly falling curves and most rising ones were filed inactive; nearly all actives have a fitted effect of over 50% in size). The method, boiled down:
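PGC/ERR reporter cells were seeded at 2,000 cells/well and held 6 hours at 37 C/5% CO2 before pin-tool addition of compounds in DMSO. After 18 hours at 37 C, One-Glo was added and luminescence read after 30 minutes at room temperature.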

Assay [14] is described as follows: qHTS assay to identify small molecule antagonists of the estrogen related receptor (ERR) signaling pathway - cell viability counter screen (AID 1224818).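 Also: series mostly up to about 46 µM; viability measured after 17.5 h of compound exposure.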 The method in brief:
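ERR reporter cells plated 6 h at 37 C/5% CO2, then compounds in DMSO pin-transferred and incubated 17.5 h at 37 C. Viability read as CellTiter-Fluor fluorescence after 30 min at 37 C.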

Assay [15] in a line: qHTS assay to identify small molecule antagonists of the estrogen related receptor signaling pathway with the pleiotropic PPARgamma coactivator (PGC) cell viability counter screen (AID 1224822; also: series mostly up to about 46 µM). The method, boiled down: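 PGC/ERR cells were seeded at 2,000 cells/well, rested 6 h at 37 C/5% CO2, then given compounds in DMSO by pin tool and incubated 17.5 h at 37 C. Viability came from CellTiter-Fluor fluorescence after 30 min.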

Each structure is given as a SMILES string. Results filed as inconclusive are left out. Values without a mark were called inactive. Active and inactive are the calls of the source. Unless noted, calls follow the shape of the dose curve; as a rule, active = well fitted curve in the direction sought with a large enough effect in the repeat runs; inconclusive = weak or mixed curves; inactive = no such curve, though single readings can be large; an effect the other way counts as inactive or inconclusive.

Sequence of Luciferin 4-monooxygenase (Photinus pyralis) (P08659 whole entry, looked up): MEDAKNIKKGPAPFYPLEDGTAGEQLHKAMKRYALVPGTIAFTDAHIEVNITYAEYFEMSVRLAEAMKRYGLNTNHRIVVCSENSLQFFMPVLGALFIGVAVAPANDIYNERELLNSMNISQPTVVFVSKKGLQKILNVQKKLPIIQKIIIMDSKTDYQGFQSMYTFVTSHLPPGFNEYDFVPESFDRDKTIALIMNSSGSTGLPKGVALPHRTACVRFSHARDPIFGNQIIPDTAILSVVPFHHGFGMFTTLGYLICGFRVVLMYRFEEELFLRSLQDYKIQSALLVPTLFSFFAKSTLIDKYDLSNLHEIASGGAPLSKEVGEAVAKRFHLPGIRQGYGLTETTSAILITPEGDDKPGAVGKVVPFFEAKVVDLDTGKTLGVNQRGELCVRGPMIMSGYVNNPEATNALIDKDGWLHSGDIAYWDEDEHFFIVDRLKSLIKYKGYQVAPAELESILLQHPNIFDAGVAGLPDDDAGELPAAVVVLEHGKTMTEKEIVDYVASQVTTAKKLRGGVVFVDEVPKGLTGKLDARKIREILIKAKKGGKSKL
Sequence of Thyrotropin receptor (Homo sapiens) (P16473 whole entry, looked up): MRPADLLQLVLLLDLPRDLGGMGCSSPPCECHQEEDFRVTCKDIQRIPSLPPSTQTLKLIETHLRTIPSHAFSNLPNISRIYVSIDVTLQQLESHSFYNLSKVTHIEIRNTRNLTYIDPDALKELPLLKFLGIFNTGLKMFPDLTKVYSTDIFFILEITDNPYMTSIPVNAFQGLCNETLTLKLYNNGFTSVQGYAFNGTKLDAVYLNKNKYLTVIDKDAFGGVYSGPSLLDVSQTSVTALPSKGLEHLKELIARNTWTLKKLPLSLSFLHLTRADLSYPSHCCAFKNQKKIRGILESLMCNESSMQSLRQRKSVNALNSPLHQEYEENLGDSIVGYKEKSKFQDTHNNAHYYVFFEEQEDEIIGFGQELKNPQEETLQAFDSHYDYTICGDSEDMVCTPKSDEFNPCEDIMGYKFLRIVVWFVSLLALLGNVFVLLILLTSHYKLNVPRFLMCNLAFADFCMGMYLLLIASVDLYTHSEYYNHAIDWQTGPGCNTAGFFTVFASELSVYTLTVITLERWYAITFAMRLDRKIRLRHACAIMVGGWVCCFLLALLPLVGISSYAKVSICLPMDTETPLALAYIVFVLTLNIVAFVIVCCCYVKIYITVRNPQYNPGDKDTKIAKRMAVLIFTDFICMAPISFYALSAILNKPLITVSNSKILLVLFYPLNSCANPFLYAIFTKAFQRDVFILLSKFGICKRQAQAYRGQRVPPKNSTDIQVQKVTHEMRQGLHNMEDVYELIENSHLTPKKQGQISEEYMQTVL
Sequence of Nuclear receptor subfamily 1 group I member 3 (Homo sapiens) (Q14994 whole entry, looked up): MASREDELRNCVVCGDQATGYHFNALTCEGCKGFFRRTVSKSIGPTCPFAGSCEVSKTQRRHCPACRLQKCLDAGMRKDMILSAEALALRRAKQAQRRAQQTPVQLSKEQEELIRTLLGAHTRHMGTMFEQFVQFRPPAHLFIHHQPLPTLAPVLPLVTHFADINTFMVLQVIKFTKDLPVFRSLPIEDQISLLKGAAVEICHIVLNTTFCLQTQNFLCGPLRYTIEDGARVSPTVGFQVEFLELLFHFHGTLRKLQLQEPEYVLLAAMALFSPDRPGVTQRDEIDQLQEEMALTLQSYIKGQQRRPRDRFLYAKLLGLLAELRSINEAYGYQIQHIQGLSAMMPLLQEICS

Consider `O=C(Cl)c1ccc([N+](=O)[O-])cc1`, for which the Potency result in [1], in assay [2], in assay [3], in assay [4], in assay [5] and in [6] was “inactive” throughout. Moreover, the Potency entry in assay [7] is “inactive”.
Regarding `CC(C)(C)C(=O)OCOP(=O)(COCCn1cnc2c(N)ncnc21)OCOC(=O)C(C)(C)C`, the Potency entry in assay [1], in [3], in assay [4], in assay [7] and in assay [9] was “inactive” throughout. Also, the Potency in [8] was 3.76 µM (active).
With `CC(=O)N(O)CCCCCNC(=O)CCC(=O)N(O)CCCCCNC(=O)CCC(=O)N(O)CCCCCN`, the Potency result in [1], in assay [8], in [2], in assay [4], in [5] and in assay [6] was “inactive” throughout. Besides, the Potency result in assay [7] and in assay [10] was “inactive” each time.
As to `CC(C(=O)O)c1ccc(-c2ccccc2)c(F)c1` (stereo not drawn), the Potency entry in assay [1], in [8], in assay [2], in [3], in assay [5] and in [6] was “inactive” each time. Further, the Potency result in assay [11], in assay [12] and in assay [7] was “inactive” throughout.
Take `C[C@@H](C1=C(CCN(C)C)Cc2ccccc21)c1ccccn1`: the Potency entry in assay [1], in assay [2], in [3], in assay [4], in assay [5] and in assay [6] was “inactive” each time. Moreover, the Potency result in assay [9] was “inactive”.
As to `Cc1cc(CC(=O)O)c(C)n1-c1ccc(Cl)cc1`, the Potency entry in [1], in assay [8], in assay [2], in assay [4], in [5] and in [6] was “inactive” each time. The Potency entry in assay [7], in [13] and in [10] was “inactive” throughout.
`CCN(CC)CCOc1ccc2c(c1)C(=O)c1cc(OCCN(CC)CC)ccc1-2`: the Potency entry in assay [1], in assay [8], in assay [13] and in assay [10] was “inactive” in each case. Further, the Potency was 11.9 µM (active) in assay [3] and 23.7 µM (active) in [6].
Regarding `C=C(C)C(=O)OCCN(C)C`, the Potency entry in assay [1], in [8], in assay [2], in [4], in assay [5] and in assay [6] was “inactive” in each case. Further, the Potency result in assay [11], in [12] and in [7] was “inactive” each time.
For `COCCOCCOCCOCCOC`, the Potency result in assay [1], in [2], in assay [3], in assay [4], in assay [5] and in [6] was “inactive” each time. Moreover, the Potency entry in assay [7] was “inactive”.
As for `O=C1c2cccc(O)c2C(=O)c2c(O)cc(CO)cc21`, the Potency result in assay [1], in assay [8], in assay [4], in assay [6], in assay [11] and in assay [12] was “inactive” throughout. Further, the Potency entry in [13], in assay [10] and in [9] was “inactive” each time.
For `FC(F)(F)C(F)(F)C(F)(F)C(F)(F)C(F)(F)C(F)(F)CCI`, the Potency result in [1], in assay [8], in assay [2], in assay [3], in assay [5] and in [6] was “inactive” in each case. Also, the Potency entry in assay [11], in assay [12] and in assay [9] was “inactive” throughout.
For `CN(C)C/C=C(/c1ccc(Br)cc1)c1cccnc1`, the Potency entry in [1], in assay [2], in [3], in [4], in [5] and in assay [7] was “inactive” each time. In addition, in assay [9], the Potency result is “inactive”. For the same compound, the call in [14] and in [15] was inactive.
As for `CCOC(=O)[C@H](CCc1ccccc1)N[C@H]1CCc2ccccc2N(CC(=O)O)C1=O`, the Potency result in assay [1], in [4], in assay [6], in assay [11], in assay [12] and in [9] was “inactive” each time. In addition, the values for the Potency in [8] and in assay [3] were 29.8 µM (active) and 26.6 µM (active), respectively.
Turning to `CCCc1ccccc1`, the Potency entry in [1], in assay [8], in assay [2], in assay [4], in assay [5] and in assay [6] was “inactive” throughout. Moreover, the Potency result in [11], in [12], in assay [13], in assay [10] and in assay [9] was “inactive” in each case.
On to `CCCC(=O)OCC`, for which the Potency entry in assay [1], in assay [8], in [3], in [4], in [11] and in assay [12] was “inactive” each time. The Potency entry in assay [7] and in assay [9] was “inactive” in each case.
Take `CCCCOC(=O)/C=C\C(=O)OCCCC`: the Potency entry in assay [1], in assay [2], in assay [3], in assay [4], in [5] and in assay [6] was “inactive” in each case. Moreover, the Potency result in [11], in assay [12], in [7], in assay [13], in assay [10] and in assay [9] was “inactive” in each case.
`Oc1ccc(Sc2ccc(O)cc2)cc1`: the Potency entry in [1], in [8], in assay [5], in assay [6], in [11] and in [7] was “inactive” in each case. The Potency in assay [12] was 57.2 µM (active).
As for `O=C(O)Cn1c(C(=O)Nc2nc(-c3ccccc3Cl)cs2)cc2ccccc21`, the Potency result in assay [1], in assay [8], in [2], in [5], in assay [11] and in [13] was “inactive” in each case. Besides, the Potency result in assay [10] and in assay [9] was “inactive” throughout. In addition, in [4], the Potency was 13.8 µM (active).
As for `Cc1ccc(C(C)c2ccc(C)c(C)c2)cc1C`, the Potency result in assay [1], in assay [2], in assay [3], in assay [4], in assay [5] and in assay [6] was “inactive” in each case. Besides, the Potency entry in assay [11] and in assay [12] was “inactive” throughout.
